# Experimental data: PubChem BioAssay (NCI)
# Compounds without any hit were thinned out: in the full panel of roughly 83,000, 20% have a hit.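 Negative percent growth values reflect cell death: -40 means 40% of the cells present at the start died, and -100 means all died.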 Unmarked numbers belong to inactive results. Activity calls are given as the source filed them. The calls were made as follows: active = growth percent below 10; inactive = the rest.
# Columns and labels:
# Experiment in all cases: NCI-60 one-dose screen, 48 h (100 = growth as untreated, 0 = no growth, -100 = all killed)
# Settings in all cases: 10 µM unless noted
# [1] = system: NCI-H23 lung
# [2] = system: NCI-H226 lung
# [3] = system: NCI-H322M lung
# [4] = system: HOP-62 NSCLC
# [5] = system: NCI-H460 lung
# [6] = system: HOP-92 NSCLC
# [7] = system: NCI-H522 lung
# [8] = system: A549/ATCC NSCLC
# [9] = system: 786-0 renal
# [10] = system: COLO 205 colon
Compound,growth [1] [%],growth [2] [%],growth [3] [%],growth [4],growth [5],growth [6],growth [7],growth [8],growth [9],growth [10]
COc1cccc(/C=C/C(=O)c2cc3c(N)c(C(=O)Nc4cccc5ccccc45)sc3nc2C)c1,28.4,36.4,41.1,25%,-0.349% (active),68.8%,12%,20.3%,3.42% (active),33.9%
O=S(=O)(Oc1ccc(Br)cc1)c1ccc(Cl)cc1,89.4,100,97.3,105%,110%,102%,97.4%,101%,89.2%,108%
O=C(CCCCCCN1CC(=O)N2[C@H](c3ccc(Cl)cc3)c3[nH]c4ccccc4c3C[C@@H]2C1=O)NO,60.2,84.1,64.1,61.9%,54.2%,44.4%,32.8%,90.1%,92.9%,57.3%
Cc1nc2c(=O)nc3s/c(=C\c4ccco4)c(=O)n3c2nc1C,96.8,97,93.5,94.8%,101%,85.8%,85.1%,81.2%,97.1%,116%
CN1CCN(c2ccc(NC(=O)c3cncnc3Nc3ccc(OCc4cccc(F)c4)c(Cl)c3)cc2)CC1,78,94.9,81.1,33.1%,5.33% (active),57.1%,103%,57%,56%,6.12% (active)
C=C1C(=O)O[C@H]2[C@H]1CC/C(CNC(=O)c1c[nH]c3ccc(F)cc13)=C\CC[C@@]1(C)O[C@@H]21,14.2,25.9,82.9,70.6%,85.7%,-42.3% (active),-73.9% (active),46.6%,-59.5% (active),-78.6% (active)
CC(C)(C)n1cc(-c2ccnc(NCCCNS(=O)(=O)c3ccc(C(F)(F)F)cc3)c2)c(-c2cccc(F)c2)n1,82,91.1,103,92.7%,76.7%,90.1%,73.7%,64.1%,88.3%,76.9%
COc1cc(OC)c2sc(-c3ccc(-n4cncc4-c4cc(OC)c(OC)c(OC)c4)cc3)nc2c1,54.5,52.7,86.8,79.6%,46.2%,14.8%,43.2%,50.9%,67.2%,44.5%
Ic1ccccc1I,98.9,90.5,126,90.3%,104%,90.2%,100%,98.5%,92%,127%
O=C(Nc1cc(Cl)ccc1O)c1cccc(Nc2ccnc(C(F)(F)F)c2)c1,11.6,54.2,59.1,64.8%,30.5%,53.6%,30.6%,37.1%,49.3%,90.9%
O=C(CCSc1nnc2n(Cc3ccccc3)c(=O)c3c4c(sc3n12)CCCC4)N1CCN(c2ccccc2)CC1,102,100,99.8,103%,102%,94%,104%,104%,102%,102%
N#Cc1c(-c2ccccc2)nc(SCC(O)CN2CCOCC2)nc1N1CCOCC1 (stereo not given),81.7,80,52.3,48%,34%,30.7%,63.3%,80.3%,38.1%,81.1%
C#CCO[C@H]1CC(CC#C)(CC#C)C(=O)[C@@H]2[C@H]1[C@H]1C[C@@H]3[C@@]4(C)CCC[C@@](C)(C(=O)OC)[C@@H]4CC[C@@]23C=C1C(C)C,73.2,88.3,104,98.7%,97.8%,13.6%,-77% (active),89.4%,41.4%,86.8%
NC1=Nc2cc(OCCCCN3Cc4ccccc4C3)c(OCC3CC3)cc2C12CCCC2,66.9,37.7,75.7,73.2%,23.2%,29.4%,67.3%,67.5%,56.2%,-74.5% (active)
CN(C)S(=O)(=O)Oc1ccc(-c2sc3cc(OS(=O)(=O)N(C)C)ccc3c2C(=O)c2ccc(OCCN3CCCCC3)cc2)cc1,74.4,64.6,87.9,49.8%,32.2%,28.5%,39.6%,52.7%,21.5%,36.1%
Cc1c(Cl)cccc1C(=O)Nc1nc2c(s1)CN(C(=O)c1ccc(C(F)(F)F)cc1)CC2,33.7,50.9,45.2,41.8%,0.935% (active),35.9%,11.4%,25.5%,40.3%,6.86% (active)
CCN(CC)CCCOc1ccc2ncnc(Nc3ccc(Oc4cccc(C(F)(F)F)c4)c(Cl)c3)c2c1,15.4,73.1,16,13.6%,-87.7% (active),27.3%,-2.46% (active),5.61% (active),-83.9% (active),-36.7% (active)
CN(Cc1cnc2nc(N)nc(N)c2n1)c1ccc(C(=O)NC(CCC(=O)O)C(=O)O)cc1Br (stereo not given),31.3,48.4,69.6,33.5%,16.7%,59.6%,43.8%,26%,15.8%,36.3%
Cc1ccc(-c2nc(/C=C3/C(=O)Nc4ccc(F)cc43)c3ccccn23)cc1,77.1,95.2,91.6,92.8%,36%,82.2%,62.7%,81.8%,112%,81.9%
Cc1ccc(C2CC(c3nc(-c4ccc(Cl)cc4)oc3C)=NN2C(=O)c2ccncc2)cc1 (stereo not given),85.8,88.3,93.3,99.3%,92.7%,80%,80.8%,84.4%,79.5%,107%
CN1CCN(C(=O)[C@@]2(C)CC[C@]3(C)CC[C@]4(C)C(=CC[C@@H]5[C@@]6(C)CCC(=O)NC(C)(C)[C@@H]6CC[C@]54C)[C@@H]3C2)CC1,61.8,68.3,70.7,62.8%,31.8%,15.9%,74.8%,51.9%,47.9%,7.65% (active)
O=C(NNC(=O)c1ccc(NC(=O)c2ccccn2)cc1)Nc1ccc2ccccc2c1,96.5,103,103,115%,110%,108%,105%,108%,111%,130%
COc1ccc(-c2nn(-c3ccccc3)cc2/C=C/C(=O)NNC(=O)Nc2ccc(C)cc2)cc1,102,97.2,99.6,102%,102%,102%,89.4%,94.8%,101%,103%
COc1cc(C(=O)n2nc(N3CCOCC3)c3cc(-n4cccc4)ccc32)cc(OC)c1OC,76.5,69.3,88.3,92.4%,75.7%,14.4%,74.4%,72.6%,17.4%,56.6%
CN1CCN(Cc2ccc(NC(=O)c3cncc(C#Cc4cnc(N)c5ccc(F)cc45)c3)cc2C(F)(F)F)CC1,30.1,28.2,23.5,7.94% (active),-15.9% (active),-6.92% (active),-81.1% (active),24.4%,-76.8% (active),-25.7% (active)
O=C1/C=C/[C@@H](O)[C@@H]2C[C@@H](O)C[C@H]2/C=C/CCC[C@@H](O)CCO1,77.1,77.3,99.3,103%,110%,98%,108%,89.3%,61.5%,114%
